About 830 (0.38%) of roughly 220,000 compounds were called active.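 Rule for the calls: active = compound inhibiting the enzyme by more than half at any dose during confirmatory dose-response retesting; inconclusive = strong single-dose inhibitors picked by rank but not retested; inactive = the rest.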 A selection follows. Measured potencies and affinities stand elsewhere.
Each compound was assayed against Leucine aminopeptidase (Plasmodium falciparum (isolate 3D7)) (UniProt Q8IL11) (assay: P. falciparum M17LAP inhibitors, primary screen, biochemical, fluorogenic H-Leu-NHMec substrate, 1536-well (AID 1619;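 note: plate controls were full reaction with DMSO carrier for no effect and no enzyme background for full effect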)). Conditions: recombinant M17LAP, H-Leu-NHMec fluorogenic kinetic assay; at 30 µM; stronger effect = higher value.
Chain of Leucine aminopeptidase (Plasmodium falciparum (isolate 3D7)) (Q8IL11 whole entry, looked up): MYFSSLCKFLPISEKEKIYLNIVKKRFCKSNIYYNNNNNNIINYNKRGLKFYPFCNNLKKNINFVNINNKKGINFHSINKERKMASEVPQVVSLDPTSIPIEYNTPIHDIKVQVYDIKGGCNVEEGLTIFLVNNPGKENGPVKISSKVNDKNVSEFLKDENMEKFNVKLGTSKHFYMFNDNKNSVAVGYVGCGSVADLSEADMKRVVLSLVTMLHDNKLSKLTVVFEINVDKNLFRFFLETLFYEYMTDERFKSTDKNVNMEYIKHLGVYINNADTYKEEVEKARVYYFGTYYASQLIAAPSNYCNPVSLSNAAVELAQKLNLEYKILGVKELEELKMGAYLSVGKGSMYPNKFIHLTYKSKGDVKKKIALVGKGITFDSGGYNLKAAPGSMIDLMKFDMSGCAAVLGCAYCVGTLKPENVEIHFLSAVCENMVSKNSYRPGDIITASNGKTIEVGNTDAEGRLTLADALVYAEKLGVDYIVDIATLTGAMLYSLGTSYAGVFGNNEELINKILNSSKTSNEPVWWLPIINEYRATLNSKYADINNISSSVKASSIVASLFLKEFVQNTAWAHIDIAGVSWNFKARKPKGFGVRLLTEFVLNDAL

inhibition, inactive:
CCc1cccc2c(=O)c(C(=O)N3CCCCCC3)c[nH]c12 3.21%
CCN1CCc2c(OCC(=O)N3CCCc4ccccc43)cccc2C1=O 0.37%
Cc1sc(NC(=O)CCC(=O)O)c(C(N)=O)c1-c1ccccc1 18%
Cc1sc(NC(=O)/C=C/C(=O)O)c(C(N)=O)c1-c1ccc(C(C)(C)C)cc1 21.9%
Cc1sc(NC(=O)C2CCCCC2C(=O)O)c(C(N)=O)c1C (stereo not given) 45%
CC(C)=C1C2CCC1C(C(=O)Nc1sc(C)c(-c3ccc(C(C)C)cc3)c1C(N)=O)C2C(=O)O (stereo not given) -4%
CCc1ccc(-c2c(C)sc(NC(C)=O)c2C(N)=O)cc1 41.9%
COC(=O)c1c(NC(=O)/C=C/C(=O)O)sc(C)c1-c1ccc(C(C)C)cc1 15.5%
CCc1c(C)sc(NC(=O)C2CCCCC2C(=O)O)c1C(N)=O (stereo not given) 50.6%
Cc1sc(NC(=O)C2C3CCC(C3)C2C(=O)O)c(C(N)=O)c1-c1ccc(C(C)(C)C)cc1 (stereo not given) 39.7%
COc1ccccc1-c1n[nH]c(=S)n1N -6.79%
COC(=O)/C(=C/c1ccccc1)NC(=O)c1ccco1 0.48%
COC(=O)c1ccc(CN2CCN(Cc3ccc(F)cc3)C(CCO)C2)cc1 (stereo not given) -9.03%
Cc1ccc(NC(=O)C(CC(C)C)NC(=O)C2CCC(C)CC2)nc1 (stereo not given) -1.65%
CC(C)NC(=O)COC(=O)c1ccc(Cl)c(S(=O)(=O)N2CCCC2)c1 4.58%
Cc1ccc2cc(CCNC(=O)c3ccco3)c(=O)[nH]c2c1C -13.9%
O=C(CCC(=O)NNC(=O)COc1ccccc1)NCc1ccccc1 -10.8%
CC(=O)C1=C(O)C(=O)N(CCCO)C1c1ccccc1 (stereo not given) 27.1%
O=C(c1ccc(S(=O)(=O)N2CCCCC2)cc1)N(c1ccccn1)C1CCCCC1 0.89%
O=[N+]([O-])c1ccc(N2CCCC2)cc1NC(c1ccccc1)c1ccccc1 8.49%
CCOc1ccc(NC(=O)C(=O)N/N=C\c2ccc(CNS(=O)(=O)c3ccccc3)o2)cc1 0.49%
O=C1CCCC(O)=C1N=Nc1cccc(C(=O)O)c1 46.3%
O=Cc1cc(N=Nc2ccccc2Cl)ccc1O 40.2%
O=C(NCc1ccccc1)c1sc(=S)n2c1[nH]c(=O)c1ccccc12 27.9%
CCCCCNC(=O)c1ccc2c(=O)[nH]c3c(C(=O)NCC4CCCO4)sc(=S)n3c2c1 (stereo not given) 53.8%
O=C(NC1CCCCC1)c1sc(=S)n2c1[nH]c(=O)c1ccccc12 24.2%
Cc1ccc(CNC(=O)c2ccc3c(=O)[nH]c4c(C(=O)NCC5CCCO5)sc(=S)n4c3c2)cc1 (stereo not given) 1.99%
Cc1ccc(Nc2nc(N)nc(CSc3nnc(-c4ccncc4)o3)n2)cc1 -3.96%
O=c1cc(C(Cl)(Cl)Cl)oc2c1ccc1ccccc12 -3.47%
CC(=O)C1=C(O)C(=O)N(c2ccc(S(N)(=O)=O)cc2)C1c1ccc([N+](=O)[O-])cc1 (stereo not given) 23%
Cc1ccc(N2CC(=O)Nc3c(oc4nc(-c5ccccc5)cc(C)c34)C2=O)cc1 -16.6%
COC(=O)CSc1[nH]c(=O)cc(C)c1C#N 0.03%
Cc1cc(=O)[nH]c(SCC(=O)O)c1C#N 2.48%
CCOC(=O)CSc1[nH]c(=O)cc(C)c1C#N 17%
Cc1cc(=O)[nH]c(SCC(=O)c2ccccc2)c1C#N 16.9%
CCOC(=O)NC(=O)C(=CNc1ccccc1OC)C(=O)NC(=O)OCC 22.1%
O=[N+]([O-])c1ccc([C@H](O)[C@H](CO)N=Cc2ccccc2O)cc1 3.71%
CCNC(=O)CC1C(=O)N(c2ccccc2)C(=O)N1Cc1ccc(OC)cc1 (stereo not given) -7.36%
Cc1c(-c2nnc(-c3ccc(C(F)(F)F)cc3)o2)cnn1-c1ccccc1 -4.2%
CC(=C\c1ccccc1)/C=C1/SC(=O)N(CCCC(=O)Nc2ccc(C(=O)O)cc2)C1=O 52.8%
CC(/C=C1\SC(=S)N(CC(=O)O)C1=O)=C\c1ccccc1 19.7%
CCCC1CCc2c(sc(NC(=O)OCC)c2C#N)C1 (stereo not given) -10%
CC(=O)Nc1sc2c(c1C#N)CCC(C)C2 (stereo not given) -3.55%
Cc1cc(C(=O)Nc2sc3c(c2C#N)CCC(C(C)(C)C)C3)no1 (stereo not given) -3.46%
CN1CCN(CC(=O)Nc2sc3c(c2C#N)CCC(C(C)(C)C)C3)CC1 (stereo not given) -2.54%
CCCn1ncc(CN2CCN(Cc3ccsc3)C(CCO)C2)c1C (stereo not given) -4.96%
Cc1ccc(Nc2ccc(-n3ccnc3)nn2)cc1C 1.15%
CCCCNC(=O)N1CCN(C(=O)C2CCCO2)CC1 (stereo not given) -0.24%
C=C(C)COc1ccc2oc(C)c(C(=O)OCCOC)c2c1 -2.33%
CCCCOc1ccc(N(CC(=O)NCC2CCCO2)C(=O)CCC(=O)Nc2nccs2)cc1 (stereo not given) -11.6%
CCOc1ccc(NC(=O)C2CC(=O)NC(N3CCc4ccccc43)=N2)cc1 (stereo not given) 13.4%
CCC(=O)Nc1ccc(Br)c(Cl)c1 -2.61%
O=C(CSc1nccc(=O)[nH]1)Nc1ccc(F)c([N+](=O)[O-])c1 31.4%
Nc1cc(=O)[nH]c(SCC(=O)Nc2ccc(F)c(Cl)c2)n1 45.2%
CCCC(=O)Nc1ccc2c(c1)c1ccccc1n2CC -0.99%
O=C(CSc1nccc(-c2cccs2)n1)Nc1ccc(F)c(Cl)c1 8.92%
CCn1c2ccccc2c2cc(NC(=O)CC(C)=O)ccc21 -12.3%
CN(C)S(=O)(=O)c1cccc(NC(=S)NCCCn2ccnc2)c1 2.61%
Cn1nnc2cc(C(=O)N3CCC(c4ccccc4)C3)ccc21 (stereo not given) 9.75%
O=C(COc1ccc(/C=N/NC(=O)c2ccc(O)cc2)cc1)Nc1cccc([N+](=O)[O-])c1 -2.3%

Reference: PubChem BioAssay AID1619 (SRMLSC, 2009)
